# According to ChEMBL document CHEMBL3988442, “University of Dundee, Small-Polar-MMV Screening Library” (2021):
# Hit rate of the full screen: of about 48,000 compounds, about 13,000 (27%) showed an effect of 50% or more. The list shows a part of the results.
# Tested on: Wolbachia pipientis
# Test: Anti-Wolbachia Cell-Based Screen
# Assay type: functional
# Parameters: scale not given: in the data most compounds retested in dose-response had high values
# Conditions: 5 µM
row,SMILES,Percent Effect [%]
1,COCCN1CCCC2(CCN(C(=O)c3cnc(O)cn3)C2)C1=O (centres undefined),-81.96
2,COc1ccccc1OC1CN(C(=O)Cc2c(C)nc(C)[nH]c2=O)C1,-23.21
3,Cc1cnn(C2CN(Cc3nnc(C4CC4)o3)C2)c1,1.311
4,Cc1ncc(S(=O)(=O)Nc2ccnn2C(C)C)[nH]1,-21.74
5,CNC(=O)[C@H]1C[C@@H]2CN(C(=O)c3ccc(C)o3)C[C@@H]2N1S(C)(=O)=O,94.93
6,O=C(NCc1nncn1C1CC1)C1(c2ccccc2)CCOCC1,1.62
7,CCN1CCCC(C)(C(=O)NCCCc2nc(C)cs2)C1 (centres undefined),-10.41
8,CCOC(=O)NC(CNC(=O)c1cn(C)cn1)CC(C)C (centres undefined),-4.121
9,CCOc1ncccc1Cn1cc(-c2nccn2C)nn1,-13.21
10,Cc1ccc(NC(=O)Cc2cnc3n(C)c(=O)[nH]c(=O)n23)cc1,128
11,Cn1cccc1C(=O)N1C[C@H]2CN(CCN3CCCC3)C(=O)[C@H]2C1,-3.388
12,Cc1ncsc1-c1nnc(C2CCN(Cc3ccccc3)CC2)o1,104.4
13,CC/N=c1\nc(NCC)nc2n1C(O)(Nc1cccc(C)c1C)CS2 (centres undefined),97.63
14,Cc1cccc(CNCc2c(C(C)C)nn(C)c2N2CCOCC2)n1,-7.798
15,Cc1cccc(CN2CC[C@@H]3[C@@H](CO[C@H]3CNc3ncccn3)C2)n1.O=C(O)C(F)(F)F.O=C(O)C(F)(F)F.O=C(O)C(F)(F)F,100.3
16,CN(CCn1cnnc1)C(=O)c1ccnc(OC2CCC2)c1,-7.369
17,Cc1cccc(S(=O)(=O)NCC(C)N2CCN(C)CC2)c1Cl (centres undefined),-7.911
18,Cc1nn(C)c(C)c1C1CCCN1Cc1nc(-c2cccs2)no1 (centres undefined),66.61
19,Cc1ccc(S(N)(=O)=O)cc1C(=O)NCC1Cc2ccccc2O1 (centres undefined),20.46
20,Cc1nn(C)c(C)c1C1CCCN1CCOc1cccc(C#N)c1 (centres undefined),-3.583
21,CCc1nnsc1C(=O)NCCC1CN(C(C)C)CCO1 (centres undefined),2.098
22,COc1ccccc1NCC(=O)Nc1cnn(Cc2ccccn2)c1,-4.871
23,O=C(c1cc2c(s1)CCCC2)N1CCCC1Cn1cccn1 (centres undefined),141.2

row,SMILES,Percent Effect [%]
1,Cc1noc(C)c1NC(=O)N1CCC(NC(=O)OC(C)(C)C)CC1,-9.132
2,Cc1cc(C(=O)N2C[C@@H]3COC[C@]3(c3nnc(C(C)C)o3)C2)on1,3.18
3,COCc1noc(-c2ccc(N(C)Cc3cn(C)nc3C)nc2)n1,-0.7863
4,COc1cccc2c1OCCCN(Cc1c[nH]nc1C(=O)O)C2,0.6416
5,Cc1cc(C)c(CNC(=O)NCCc2cccnc2)c(=O)[nH]1,-5.274
6,COc1ccc(S(=O)(=O)N2CC(CC(=O)O)c3ccccc32)cc1 (centres undefined),-7.807
7,Brc1csc(CNCc2nnc3n2CCC3)c1,-6.201
8,Cn1nc(C(=O)N2CCSCC2)cc1NC(=O)c1ccco1,98.85
9,CC(C)c1nc(C2CCCN2C(=O)c2nccnc2N)no1 (centres undefined),-0.7868
10,CC(=O)N1CCCN(CCn2nc3ccccn3c2=O)CC1,104.1
11,COCC(C)(O)CNC(=O)Nc1cccc(OC)c1OC (centres undefined),4.697
12,CCC(CNC(C)=O)(OC)c1ccccc1 (centres undefined),-7.237
13,O=C1NCCN(Cc2cccnc2)C1CC(=O)N1CCc2n[nH]cc2C1 (centres undefined),-19.58
14,O=C(O)C(F)(F)F.O=C1COC2(CCN(Cc3nccs3)CC2)CN1c1ccccc1,109.8
15,CN1CCN(CCCN(C)S(=O)(=O)C2CCCCC2)CC1,-3.997
16,CNC(=O)c1cccnc1NCc1ccc(-n2cccn2)cc1,-16.78
17,N#Cc1cn(C2CC2)c(=O)n(Cc2noc(-c3ccsc3)n2)c1=O,-8.2
18,CCCC(=O)NCc1ccc(N2CCCCC2)cc1,-2.635
19,CC(C)NC(=O)N1CCC2(CCCO2)C1 (centres undefined),5.792
20,Cc1cnn(C2CCCN(C(=O)Cc3ccc(C)s3)C2)c1 (centres undefined),107.6
21,CC(C)N(CC(=O)Nc1cccc(C(=O)N(C)C)c1)C1CC1,5.845
22,CCN(CCC(=O)OC)C(=O)c1cc(F)cc2[nH]cnc12,-3.962
23,CCN1CCCC(C)(C(=O)NCc2nccn2Cc2ccccc2)C1 (centres undefined),105.1

row,SMILES,Percent Effect [%]
1,CC(C(=O)N1CCCC1)S(=O)(=O)Cc1noc(C(C)(C)C)n1 (centres undefined),-6.108
2,Cc1ccsc1C(=O)N1CC[C@H]2CO[C@H](CN(C)C)[C@H]2C1.O=C(O)C(F)(F)F,3.155
3,CN1CCN(C(=O)C[C@@H]2COC[C@H]3CN(c4ccncn4)C[C@@H]23)CC1,-4.365
4,Cc1nc(CN(C)S(=O)(=O)c2ccccc2Br)no1,4.725
5,CCOCC1CN(Cc2cccc(C#N)c2)Cc2nccn2C1.O=C(O)C(F)(F)F (centres undefined),5.676
6,Cc1cccc2c1nc1n2[C@@H](CNC2CCCCC2)COC1,-2.586
7,CCN1CCCC(c2c(-c3ccccc3)ncn2CCc2c[nH]cn2)C1 (centres undefined),-19.27
8,CCc1c(NCc2ccc(F)cc2)cnn1CC(C)C,0.9512
9,CCCS(=O)(=O)NCCn1ccc(-c2cccs2)n1,29.12
10,CC1(C(=O)N2CCN(c3ncccn3)CC2)CNCCO1 (centres undefined),48.6
11,CN(CCn1cccn1)S(=O)(=O)c1cccc(F)c1C#N,-19.52
12,Cc1cnc(N2CC[C@@H]3O[C@H](COCc4ccccn4)CC[C@@H]32)nc1.O=C(O)C(F)(F)F.O=C(O)C(F)(F)F,-4.87
13,COc1cccc(N2CCC(N3CCOC(C(F)(F)F)C3)CC2)c1 (centres undefined),11
14,OC1(c2cn(CC3CCN(C4CCSC4)CC3)nn2)CCCC1 (centres undefined),-24.22
15,COc1ccc(F)c(CN2CCC(c3cc(O)nc(C)n3)C2)c1.O=C(O)CC(O)(CC(=O)O)C(=O)O (centres undefined),-11.82
16,O=C(Cc1cccc(F)c1)N1CCCCC1c1ccn2ccnc2n1 (centres undefined),7.751
17,O=C(N1CCOCC1)N1CCc2ncnc(Oc3cccnc3)c2CC1.O=C(O)C(F)(F)F,0.6158
18,CCCn1ncc(CN(Cc2cccnc2)Cc2cccs2)c1C,103.6
19,CCn1ncc2c1C(COC)CN(S(=O)(=O)C1CC1)C2 (centres undefined),-7.886
20,c1coc(-c2nc(CNC3CCCNC3)no2)c1 (centres undefined),116.1
21,CCc1ncncc1C(=O)Nc1ccc2ccn(CCN(C)C)c2c1,-10.28
22,CN(C)c1cc(N2CCN(c3ccccn3)CC2)ncn1,109.8
23,Cc1ccc(C#N)c(N2CCC(c3nccn3CCN(C)C)CC2)n1,-3.51
